Rows were chosen to be rich in hits. Some 3.5% of all compounds tested hit in one or more screens of this group.
GPR151 ag = human GPR151 activation. 1% of 650,000 active. PathHunter beta-arrestin GPR151 cells, luminescence. activation, % at 11.2 µM. Q8TDV0; in the data active means activation above about 4.9%;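 further: 0% = median of compound wells and 100% = cells with positive control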
Target sequence (Q8TDV0 whole entry, looked up): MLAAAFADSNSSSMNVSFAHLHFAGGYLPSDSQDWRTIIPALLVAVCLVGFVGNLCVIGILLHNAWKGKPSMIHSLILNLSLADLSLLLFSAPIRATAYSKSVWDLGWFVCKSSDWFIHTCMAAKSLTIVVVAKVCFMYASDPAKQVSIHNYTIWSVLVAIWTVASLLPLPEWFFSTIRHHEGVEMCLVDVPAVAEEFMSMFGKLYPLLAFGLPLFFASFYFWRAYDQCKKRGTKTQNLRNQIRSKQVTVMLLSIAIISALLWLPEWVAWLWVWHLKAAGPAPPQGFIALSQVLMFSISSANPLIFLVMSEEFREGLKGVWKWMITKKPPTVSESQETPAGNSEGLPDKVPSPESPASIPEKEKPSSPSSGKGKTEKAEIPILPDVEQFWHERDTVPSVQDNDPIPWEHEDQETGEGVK
TEAD-YAP block = TEAD-YAP interaction inhibition. AID 1259422. inhibition, % at 9.12 µM. 1.4% of 640,000 active. HEK-TIYL cells, TEAD-Gal4/YAP UAS-luciferase luminescence; in the data active means inhibition above about 32%;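 further: 0% = median of test compound wells and 100% = reference inhibitor wells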
FBW7 activator = human FBW7 E3 ligase activation, primary screen; normalized activity (activation), % at 26.1 µM; AlphaScreen FBW7–phospho-cyclin E peptide binding, activator screen; 0.13% of 650,000 active; Q969H0; in the data active means normalized activity above about 1.9%;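 further: purified mutant Fbw7 with reduced substrate affinity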
MITF primary = blocks human microphthalmia-associated transcription factor; AID 1259374; AlphaScreen MITF homodimerization, bead proximity signal; 0.91% of 650,000 active; inhibition, % at 2.6 µM; O75030; in the data active means inhibition above about 50%;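 further: 0% = vehicle wells with protein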
* marks the source's active call; other numbers are inactive results.

SMILES | GPR151 ag | TEAD-YAP block | FBW7 activator | MITF primary
COc1ccc(-c2cc3cccc(OC)c3oc2=O)cc1 | -7 | 71* | 0 | -18
CCOc1cc(Br)cc(/C=N/NC(=O)c2cccnc2)c1O | 0 | 78* | -1 | 53*
O=C(CSc1nnc2c(n1)[nH]c1ccccc12)Nc1ccc(Br)cc1 | -1 | 2 | 0 | -3
COc1ccc(-c2nc(CNS(=O)(=O)c3ccc(OC)c(OC)c3)cs2)cc1 | 0 | -3 | 0 | -2
Cc1cccc(-n2ncc3c(N4CCC(C)CC4)ncnc32)c1 | 2 | 24 | 0 | -7
COc1ccc(-c2nc(Nc3ccc(NC(C)=O)cc3)c3ncn(-c4ccccc4)c3n2)cc1 | 0 | 41* | 1 | 10
CCN(CC)Cc1cc(Cl)c2cccnc2c1O | 0 | 74* | -1 | 55*
COC(=O)c1ccc2c(c1)C1C=CCC1[C@@H](c1ccc(C(=O)O)cc1)N2 (some centres not stated) | 0 | -3 | -1 | 66*
O=C(c1cc(COc2ccc3ncccc3c2)on1)N1CCC(O)CC1 | 0 | 3 | 0 | 7
CCOc1ccc(-c2nc(-c3ccccc3)no2)cc1 | -3 | 62* | 0 | 13
O=C(Nc1ccc(Br)cc1C(F)(F)F)C1CC(=O)N(c2ccccc2)C1 (configuration not stated) | 3 | -4 | 0 | 2
CC(C)n1cnc2c(NC3CCN(Cc4ccccc4)CC3)nc(Cl)nc21 | 1 | 47* | 0 | -2
Cc1cc(C(=O)N/N=C/c2cccc([N+](=O)[O-])c2)c2ccccc2n1 | 2 | 12 | 0 | 6
COc1cc(Nc2nccn3c(-c4cccc5ccccc45)cnc23)cc(OC)c1OC | 3 | 16 | -1 | -19
Cn1nnc2c(N3CCN(S(=O)(=O)c4ccccc4Cl)CC3)ncnc21 | -1 | 38* | 0 | -11
COc1cccc(-c2nnc3sc(CN4CCc5ccccc5C4)cn23)c1 | 1 | 49* | 0 | 3
O=C(N/N=C/c1ccc(O)cc1O)c1ccc[n+](CCO)c1 | 3 | 7 | -1 | 101*
CCOC(=O)CNC(=O)C(C)NC(=O)C(Cc1ccc(OCc2ccccc2)cc1)NC(=O)OC(C)(C)C (configuration not stated) | 1 | 1 | 0 | 4
Cc1ccc2nc(-c3ccc(C)c(N)c3)oc2c1 | -8 | 55* | 1 | 11
O=C(Nc1ccccc1C(=O)NCCCO)c1ccco1 | 1 | -4 | 0 | 3
CC1CCC(C(=O)NC(Cc2c[nH]c3ccccc23)C(=O)Nc2ccncc2)CC1 (configuration not stated) | 0 | -7 | 0 | -77
CCOc1ccccc1NC(=O)c1ccc(F)c(S(=O)(=O)N2CCN(c3ccccc3F)CC2)c1 | -1 | 1 | 0 | -3
Cc1ccc(NC(=O)CCN2CCc3ccccc3C2)cc1C | -1 | -15 | 0 | -7
N#Cc1ccccc1Nc1cc(NC(=O)Cc2ccc([N+](=O)[O-])cc2)ncc1C(F)(F)F | -2 | 40* | 0 | 15
CC(C)(C)c1ccc(C2NC(=O)c3ccccc3N2)cc1 (configuration not stated) | 0 | 48* | 0 | 8
SMILES | GPR151 ag | TEAD-YAP block | FBW7 activator | MITF primary
COc1cccc(OC)c1C(=O)Nc1ccc(-c2cn3c(C)csc3n2)cc1 | 2 | 38* | 0 | -22
COc1ccc(OC)c(CN2CCN(c3ccccc3OC)CC2)c1 | -1 | 3 | 1 | 23
N=C1/C(=C/c2cccn2-c2cc([N+](=O)[O-])ccc2Cl)C(=O)N=C2SC=CN12 | -1 | 36* | 0 | 8
CC(CO)NC(=O)c1cc2ccccc2oc1=O (configuration not stated) | 0 | -11 | 0 | -6
COc1ccccc1/C=C1/SC(=S)N(CCCC(=O)O)C1=O | 1 | 46* | 0 | -1
CCOC(=O)/C(C(C)=O)=C(\C=C\N(C)C)N(C)C | 1 | 14 | 0 | 1
Cc1noc(C)c1-c1nc(Nc2ccc(N3CCOCC3)cc2)c2ncn(Cc3ccc(C(F)(F)F)cc3)c2n1 | -1 | 32* | 1 | 9
CN(c1ncnc2c1cnn2-c1ccccc1)C1CCCCC1 | 1 | 93* | 0 | -2
O=C(Nc1ccccc1C(=O)N1CCCC1)c1ccc(Cl)cc1 | 1 | 7 | 0 | 4
O=C(COc1ccc(Cl)cc1)Nc1ccccc1C(=O)O | -2 | -23 | 0 | -7
CCOC(=O)c1[nH]c(C)c(C(=O)Nc2cc(C)ccc2C)c1C | 0 | 40* | 0 | 2
CC(=O)N1CCC(N(C(=O)CCC(=O)O)C2CC2)CC1 | 0 | -5 | 4.6* | 14
Cc1cccc(C(=O)Nc2nc3ccc(C)cc3s2)c1 | -1 | -61 | 0 | -4
Oc1c(CN2CCC(Cc3ccccc3)CC2)cc(Cl)c2cccnc12 | 0 | 60* | 0 | 60*
CC(=O)O[C@@H]1[C@@H](O)CN[C@@H]1Cc1ccccc1 | -3 | 101* | 0 | -2
COc1cc(OC)c(OC)cc1CN1CCCN(C)CC1 | 0 | 3 | 0 | 37
CNC(=O)c1ccccc1Nc1cc(NC(=O)Cc2ccc(N)cc2)ncc1C(F)(F)F | -1 | 79* | 1 | -17
CN(Cc1ccccc1)C1(O)C(=O)Nc2ccc(Cl)cc21 (configuration not stated) | 2 | 2 | 0 | 7
Cc1ccc(C)c(-c2csc(NC(=O)c3ccc(S(=O)(=O)N4CCOCC4)cc3)n2)c1 | 0 | 42* | 0 | -7
O=C1c2ccccc2NC(c2cccc([N+](=O)[O-])c2)N1c1ccc(F)c(Cl)c1 (configuration not stated) | -1 | -54 | 0 | -6
Clc1ccc(Nc2ncnc3c2cnn3-c2ccccc2)cc1 | 0 | -18 | 0 | -5
C=CCNC(=S)NNc1ccccc1Cl | 0 | -3 | 0 | 26
CCOC(=O)c1c(NC(=O)CC)sc2c1CCC/C2=N/OC(C)=O | 0 | -3 | 0 | 1
OC(c1ccccc1)c1ccccn1 (configuration not stated) | 2 | 8 | 0 | 6
CCSC1=C(C#N)C(c2ccccc2Cl)C(C(=O)Nc2ccccc2C)=C(C)N1 (configuration not stated) | 0 | -4 | 0 | 5
CCC(O)C1CCN(C(=O)c2cc(COc3ccc4ncccc4c3)on2)CC1 (configuration not stated) | 1 | 50* | 0 | -2
COc1cccc(-c2cnn3c(NCc4cccs4)ccnc23)c1 | -1 | -49 | 0 | -27

Assay outcomes: PubChem BioAssay, The Scripps Research Institute Molecular Screening Center
